Values joined by “and” are separate entries in the source; they are usually repeats but may differ in a detail not shown here. Equal entries are not always repeated. Inconclusive results are not listed. A call without a number means that no potency is given here. More than one record can exist for a structure, and the calls need not agree. Active and inactive are the calls of the source. Unless noted, calls come from the whole dose curve; as a rule, active = well fitted curve in the direction sought with a large enough effect in the repeat runs; inconclusive = weak or mixed curves; inactive = no such curve, though single readings can be large; an effect the other way counts as inactive or inconclusive.
Assays:
[1] = qHTS assay to identify small molecule agonists of the peroxisome proliferator-activated receptor delta (PPARd) signaling pathway - cell viability counter screen (AID 743211); note: nearly all actives have a fitted effect of over 55% in size; note: potency is the fitted concentration of half-maximal effect
In short: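 Tox21 library compounds, delivered in DMSO, were incubated 17 h with PPARd-bla HEK293H cells; cytotoxicity was taken from CellTiter-Glo luminescence read 30 min after reagent addition.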

[2] = molecular target: Peroxisome proliferator-activated receptor delta (Homo sapiens) (UniProt Q03181); assay: qHTS assay to identify small molecule agonists of the peroxisome proliferator-activated receptor delta (PPARd) signaling pathway (AID 743212; calls by dose curve)
Chain of Peroxisome proliferator-activated receptor delta (Homo sapiens) (Q03181 whole entry, looked up): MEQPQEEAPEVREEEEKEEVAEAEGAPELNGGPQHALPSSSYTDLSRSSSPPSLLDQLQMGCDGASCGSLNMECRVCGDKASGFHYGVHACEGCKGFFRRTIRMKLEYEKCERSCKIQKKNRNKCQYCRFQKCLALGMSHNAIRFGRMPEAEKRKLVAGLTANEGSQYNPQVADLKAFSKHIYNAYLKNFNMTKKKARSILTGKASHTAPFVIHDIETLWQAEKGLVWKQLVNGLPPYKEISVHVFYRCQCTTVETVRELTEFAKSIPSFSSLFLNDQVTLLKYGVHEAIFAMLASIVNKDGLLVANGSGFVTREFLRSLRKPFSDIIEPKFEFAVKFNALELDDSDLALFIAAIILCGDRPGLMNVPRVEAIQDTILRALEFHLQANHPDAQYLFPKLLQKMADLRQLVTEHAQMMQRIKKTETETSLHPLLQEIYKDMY
In short: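 A PPARd-bla HEK293H line with beta-lactamase under an Upstream Activator Sequence is treated with compounds at 37 C. Substrate loading for 2 h at room temperature precedes the fluorescence measurement.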

[3] = qHTS assay to identify small molecule antagonists of the peroxisome proliferator-activated receptor delta (PPARd) signaling pathway - cell viability counter screen (AID 743213); note: nearly all actives have a fitted effect of over 50% in size; note: potency is the fitted concentration of half-maximal effect
In short: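 HEK293H PPARd UAS-bla cells, 5 h pre-incubation, compound + L165041 300 nM final, 17 h 37 C; B/G FRET substrate 2 h RT; then CellTiter-Glo 30 min RT, luminescence.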

[4] = molecular target: Peroxisome proliferator-activated receptor delta (Homo sapiens) (UniProt Q03181); assay: qHTS assay to identify small molecule antagonists of the peroxisome proliferator-activated receptor delta (PPARd) signaling pathway (AID 743215; active = well fitted inhibition curve with a large enough effect in the signal ratio in the repeat runs, not every such curve was filed as active; the % refers to the signal ratio;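 note: cells stimulated with agonist L165041 at 300 nM final during compound exposure; series mostly up to about 62 µM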)
In short: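 With L165041 present at 300 nM final, compounds were incubated 17 h at 37 C on PPARd UAS-bla HEK293H cells. A FRET-based beta-lactamase substrate was then applied for 2 h at room temperature and fluorescence intensity recorded.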

[5] = molecular target: Bile acid receptor (Homo sapiens) (UniProt Q96RI1); assay: qHTS assay to identify small molecule antagonists of the farnesoid-X-receptor (FXR) signaling pathway (AID 743217; active = well fitted inhibition curve with a large enough effect in the signal ratio in the repeat runs, not every such curve was filed as active; the % refers to the signal ratio; note: potency is the fitted concentration of half-maximal effect)
Chain of Bile acid receptor (Homo sapiens) (Q96RI1 whole entry, looked up): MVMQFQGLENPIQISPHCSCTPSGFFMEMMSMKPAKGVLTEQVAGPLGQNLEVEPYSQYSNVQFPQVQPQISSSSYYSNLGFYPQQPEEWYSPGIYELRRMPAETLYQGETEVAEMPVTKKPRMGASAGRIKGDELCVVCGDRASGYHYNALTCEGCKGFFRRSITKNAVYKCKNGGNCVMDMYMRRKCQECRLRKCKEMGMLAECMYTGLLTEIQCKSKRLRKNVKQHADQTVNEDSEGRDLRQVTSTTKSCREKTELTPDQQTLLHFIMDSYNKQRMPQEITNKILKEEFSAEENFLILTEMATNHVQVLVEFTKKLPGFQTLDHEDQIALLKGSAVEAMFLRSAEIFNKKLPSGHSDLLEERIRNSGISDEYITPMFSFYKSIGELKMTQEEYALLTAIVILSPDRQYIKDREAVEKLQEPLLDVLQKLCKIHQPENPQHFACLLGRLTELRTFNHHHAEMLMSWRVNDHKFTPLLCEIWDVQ
In short: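 In this cell-based antagonist screen, inhibition of CDCA-driven (50 uM final) UAS-beta-lactamase expression in HEK 293T cells was measured by FRET fluorescence following 16 h compound exposure at 37 °C.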

[6] = molecular target: Bile acid receptor (Homo sapiens) (UniProt Q96RI1); assay: qHTS assay to identify small molecule agonists of the farnesoid-X-receptor (FXR) signaling pathway (AID 743220; active = well fitted activation curve with a large enough effect in the signal ratio in the repeat runs, not every such curve was filed as active; the % refers to the signal ratio)
In short: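 Beta-lactamase reporter under UAS control in GeneBLAzer FXR HEK 293T cells (5000/well) measured with LiveBLAzer FRET substrate after 2 h at room temperature. Compound exposure lasted 16 h at 37C.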

[7] = qHTS assay to identify small molecule antagonists of the farnesoid-X-receptor (FXR) signaling pathway - cell viability counter screen (AID 743221; active = well fitted cell-killing curve with a large enough effect in the repeat runs, not every such curve was filed as active; note: nearly all actives have a fitted effect of over 50% in size; note: potency is the fitted concentration of half-maximal effect)
In short: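 Cytotoxicity is taken from ATP luminescence (CellTiter-Glo, 30 min, room temperature) in FXR-bla HEK 293T cells previously incubated 16 h at 37 C with compound and chenodeoxycholic acid at 50 uM final.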

[8] = molecular target: Vitamin D3 receptor (Homo sapiens) (UniProt P11473); assay: qHTS assay to identify small molecule agonists of the vitamin D receptor (VDR) signaling pathway (AID 743222; calls by dose curve)
Chain of Vitamin D3 receptor (Homo sapiens) (P11473 whole entry, looked up): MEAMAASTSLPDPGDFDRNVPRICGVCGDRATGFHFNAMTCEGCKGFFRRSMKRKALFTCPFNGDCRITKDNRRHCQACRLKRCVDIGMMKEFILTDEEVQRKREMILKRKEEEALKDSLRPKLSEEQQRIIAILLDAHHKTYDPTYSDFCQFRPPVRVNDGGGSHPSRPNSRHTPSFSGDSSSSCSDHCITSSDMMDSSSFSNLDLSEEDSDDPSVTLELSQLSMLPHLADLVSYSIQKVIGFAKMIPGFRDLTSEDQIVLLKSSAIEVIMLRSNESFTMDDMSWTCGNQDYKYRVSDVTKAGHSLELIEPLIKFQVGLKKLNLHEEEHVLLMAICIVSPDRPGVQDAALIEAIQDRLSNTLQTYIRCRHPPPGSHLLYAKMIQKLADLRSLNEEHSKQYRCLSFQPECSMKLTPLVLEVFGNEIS
In short: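 VDR-bla cells were seeded, left 4 h, treated with compounds in DMSO for 16 h, incubated 2 h at RT with B/G FRET substrate, and read for fluorescence.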

[9] = qHTS assay to identify small molecule agonists of the vitamin D receptor (VDR) signaling pathway - cell viability counter screen (AID 743224); note: nearly all actives have a fitted effect of over 50% in size; note: potency is the fitted concentration of half-maximal effect
In short: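 Here cell health was gauged by luminescent ATP detection (CellTiter-Glo, 30 min RT) in VDR-bla cells that had been incubated with test compounds for 16 h at 37C and 5% CO2.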

[10] = qHTS assay to identify small molecule antagonists of the vitamin D receptor (VDR) signaling pathway - cell viability counter screen (AID 743225); note: nearly all actives have a fitted effect of over 50% in size; note: potency is the fitted concentration of half-maximal effect
In short: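 Same-well multiplex: following 16 h treatment of HEK 293T cells carrying a UAS-driven beta-lactamase reporter with compound and agonist (3 nM final), and a 2 h FRET substrate step, CellTiter-Glo was added and luminescence read after 30 min.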

[11] = qHTS assay to identify small molecule agonists of the NFkB signaling pathway - cell viability counter screen (AID 1159515; calls by dose curve; note: nearly all actives have a fitted effect of over 55% in size; note: potency is the fitted concentration of half-maximal effect)
In short: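 5 hr compound treatment of NFkB-bla ME-180 cells (2,000/well, seeded overnight beforehand), followed by reporter substrate for 1.5 hr. CellTiter-Glo added afterward; luminescence after 30 min RT.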

[12] = qHTS assay to identify small molecule agonists of the endoplasmic reticulum stress response signaling pathway - cell viability counter screen (AID 1159517; calls by dose curve; note: nearly all actives have a fitted effect of over 50% in size; note: potency is the fitted concentration of half-maximal effect)
In short: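 CellTiter-Glo was added to wells already read for beta-lactamase FRET, and luminescence was recorded 30 min later. Cells: ESRE-bla HeLa, 1,500 per well, compound exposure 5 hr at 37 C.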

[13] = qHTS assay to identify small molecule antagonists of the retinoid-related orphan receptor gamma (ROR-gamma) signaling pathway - cell viability counter screen (AID 1159520); note: nearly all actives have a fitted effect of over 50% in size; note: potency is the fitted concentration of half-maximal effect
In short: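 Tet-on ROR gamma CHO cells (1,000/well) were plated 4 hr, given compounds in DMSO for 2 hr at 37 C, then induced with 1 uM final doxycycline for 16 hr. Viability was read as ATP by CellTiter-Glo luminescence after 30 min.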

[14] = qHTS assay to identify small molecule agonists of the AP-1 signaling pathway - cell viability counter screen (AID 1159525; calls by dose curve; note: nearly all actives have a fitted effect of over 55% in size; note: potency is the fitted concentration of half-maximal effect)
In short: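 ME-180 AP-1-bla, 2500 cells/well, Opti-MEM + 0.5% dialyzed FBS; overnight 37 °C; cpd 15-pt titration, 5 h 37 °C; CellTiter-Glo 30 min RT; luminescence read; normalised to TOAB and DMSO controls.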

[15] = qHTS assay to identify small molecule agonists of the AP-1 signaling pathway (AID 1159526; calls by dose curve)
[16] = qHTS assay to identify small molecule agonists of the farnesoid-X-receptor (FXR) signaling pathway - cell viability counter screen (AID 743218); note: nearly all actives have a fitted effect of over 45% in size; note: potency is the fitted concentration of half-maximal effect
In short: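 After 16 h at 37 C with test compounds, FXR-bla HEK 293T cells were given LiveBLAzer B/G substrate for 2 h at RT and then CellTiter-Glo; luminescence was taken after 30 min.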

[17] = molecular target: Vitamin D3 receptor (Homo sapiens) (UniProt P11473); assay: qHTS assay to identify small molecule antagonists of the vitamin D receptor (VDR) signaling pathway (AID 743223; active = well fitted inhibition curve with a large enough effect in the signal ratio in the repeat runs, not every such curve was filed as active; the % refers to the signal ratio; note: potency is the fitted concentration of half-maximal effect)
In short: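 Quantitative HTS in VDR-bla reporter cells stimulated with 1alpha,25-dihydroxyvitamin D3, 3 nM final. Compound exposure 16 h, 37C, 5% CO2. Read-out: beta-lactamase FRET substrate fluorescence, 2 h RT.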

[18] = molecular target: Retinoic acid receptor RXR-alpha (Homo sapiens) (UniProt P19793); assay: qHTS assay to identify small molecule agonists of the RXR signaling pathway (AID 1159527; calls by dose curve; note: nearly all actives have a fitted effect of over 35% in size)
Chain of Retinoic acid receptor RXR-alpha (Homo sapiens) (P19793 whole entry, looked up): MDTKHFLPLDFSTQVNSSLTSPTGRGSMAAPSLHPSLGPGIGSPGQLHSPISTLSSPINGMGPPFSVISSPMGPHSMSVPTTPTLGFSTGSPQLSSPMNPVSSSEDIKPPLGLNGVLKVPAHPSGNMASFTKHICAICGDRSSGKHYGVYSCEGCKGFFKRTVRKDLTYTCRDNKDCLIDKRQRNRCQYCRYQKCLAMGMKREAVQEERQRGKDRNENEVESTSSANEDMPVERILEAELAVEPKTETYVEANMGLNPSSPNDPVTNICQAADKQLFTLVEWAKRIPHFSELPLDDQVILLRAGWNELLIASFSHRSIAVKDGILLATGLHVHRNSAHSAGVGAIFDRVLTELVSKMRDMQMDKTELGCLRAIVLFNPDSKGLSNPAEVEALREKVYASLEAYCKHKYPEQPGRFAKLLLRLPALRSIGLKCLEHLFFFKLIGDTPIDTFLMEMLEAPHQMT
In short: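 Compounds in DMSO were added to RXR-alpha-UAS-bla HEK 293T cells kept in 2% charcoal-stripped serum, and incubated 16 hr at 37 C with 5% CO2. Reporter signal came from a 2 hr B/G FRET substrate step.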

[19] = molecular target: Nuclear receptor ROR-gamma (Homo sapiens) (UniProt P51449); assay: qHTS assay to identify small molecule antagonists of the retinoid-related orphan receptor gamma (ROR-gamma) signaling pathway (AID 1159521; note: nearly all actives have a fitted effect of over 50% in size; note: potency is the fitted concentration of half-maximal effect)
In short: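 Inducible-expression reporter assay: doxycycline (1 uM final) switched on RORγ in CHO cells bearing a ROR response element-luciferase construct, with test compounds present from 2 h beforehand. Decreased luminescence after 16 h defined antagonist activity.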

SMILES | Potency [1] | Potency [2] | Potency [3] | Potency [4] | Potency [5] | Potency [6] | Potency [7] | Potency [8] | Potency [9] | Potency [10] | Potency [11] | Potency [12] | Potency [13] | Potency [14] | Potency [15] | Potency [16] | Potency [17] | Potency [18] | Potency [19]
CCCCC/C=C\C/C=C\CCCCCCCC(=O)O | inactive | inactive | inactive | inactive | inactive | inactive | inactive | inactive | inactive | inactive | inactive | inactive | inactive | inactive | inactive | – | – | – | –
COc1cc(S(=O)(=O)O)c(C)cc1N=Nc1c(O)ccc2cc(S(=O)(=O)O)ccc12 | inactive | – | inactive | inactive | inactive | inactive | inactive | inactive | inactive | inactive | inactive | inactive | – | inactive | inactive | inactive | inactive | inactive | –
CCCCCCCCCCCCCC[N+](C)(C)Cc1ccccc1 | 22.2 µM (active) and 21.1 µM (active) | – | 22.2 µM (active) and 10.6 µM (active) | – | inactive | inactive | 49.7 µM (active) | inactive | 24.9 µM (active) | 24.9 µM (active) and 16.9 µM (active) | 49.7 µM (active) | 17.7 µM (active) and 23.9 µM (active) | 69.6 µM (active) | 23.9 µM (active) | – | – | 44.3 µM (active) | – | 24.7 µM (active) and 26.6 µM (active) and 20 mM (active)
C=Cc1ccccc1C=C | inactive | inactive | inactive | inactive | inactive | – | inactive | inactive | inactive | inactive | inactive | inactive | – | inactive | inactive | – | inactive | – | inactive
Cc1c(N)cccc1C(F)(F)F | inactive | inactive | – | inactive | – | – | inactive | inactive | inactive | inactive | inactive | – | inactive | inactive | inactive | inactive | inactive | inactive | inactive
CC(C)(C)c1ccc(C(O)CCCN2CCC(C(O)(c3ccccc3)c3ccccc3)CC2)cc1 (centres undefined) | 10.6 µM (active) | – | 7.5 µM (active) | – | – | – | – | – | 13.3 µM (active) | inactive | 21.3 µM (active) | 21.3 µM (active) | 18.8 µM (active) | inactive | inactive | – | inactive | – | –
CCn1c2ccccc2c2cc([N+](=O)[O-])ccc21 | inactive | – | – | – | inactive | – | inactive | – | inactive | – | inactive | inactive | inactive | inactive | inactive | inactive | – | – | inactive
CCCCCCCCCCCCCC[N+](C)(C)C | 37.6 µM (active) and 24.5 µM (active) and 26.6 µM (active) | – | 21.1 µM (active) and 6.16 µM (active) | – | – | inactive | 47.3 µM (active) and 29.8 µM (active) | – | – | 26.6 µM (active) and 6.16 µM (active) and 23.9 µM (active) | 54.9 µM (active) | 37.6 µM (active) and 34.6 µM (active) and 23.9 µM (active) | 61.1 µM (active) | 42.2 µM (active) and 48.9 µM (active) and inactive | – | 47.3 µM (active) | – | – | –
NC(=S)NC(N)=S | inactive | – | inactive | – | – | – | inactive | inactive | – | – | inactive | inactive | – | inactive | – | – | inactive | – | inactive
OC/C=C/CO | inactive | inactive | inactive | inactive | – | – | inactive | inactive | inactive | inactive | inactive | inactive | inactive | inactive | inactive | – | inactive | inactive | –
CC(=O)OCC=C(C)C | inactive | inactive | inactive | inactive | – | – | inactive | inactive | inactive | inactive | inactive | – | inactive | inactive | inactive | inactive | inactive | inactive | inactive
O=C(O)c1cc(-c2ccc(F)cc2F)ccc1O | inactive | – | – | – | – | – | inactive | – | inactive | – | inactive | inactive | inactive | inactive | inactive | inactive | – | – | inactive
C#CC1(O)CC[C@H]2[C@@H]3CCC4=CCCC[C@@H]4[C@H]3CC[C@@]21C (some centres undefined) | 11.9 µM (active) | inactive | – | – | – | inactive | – | inactive | 49 µM (active) and 23.7 µM (active) | 21.3 µM (active) | 13.4 µM (active) | 49 µM (active) and 10.7 µM (active) | 61.1 µM (active) and 26.6 µM (active) | 43.6 µM (active) and 15.1 µM (active) | – | – | – | – | 43.3 µM (active) and 23.7 µM (active)
OC1CCC(C2CCCCC2)CC1 (centres undefined) | – | inactive | inactive | inactive | inactive | inactive | inactive | inactive | – | inactive | inactive | inactive | – | inactive | inactive | inactive | inactive | inactive | inactive
C=CCn1c(=O)n(CC=C)c(=O)n(CC=C)c1=O | inactive | – | inactive | inactive | – | – | inactive | inactive | inactive | inactive | inactive | – | – | inactive | inactive | inactive | inactive | – | inactive
CC1(C)CCC[C@]2(C)[C@H]3CCO[C@]3(C)CC[C@@H]12 | inactive | inactive | – | inactive | – | – | inactive | inactive | – | inactive | inactive | – | – | inactive | inactive | inactive | inactive | inactive | inactive
Cc1cc(-n2nc3ccc(Cl)cc3n2)c(O)c(C(C)(C)C)c1 | inactive | inactive | inactive | inactive | inactive | – | inactive | inactive | inactive | inactive | inactive | – | – | inactive | inactive | inactive | inactive | inactive | inactive
CC(C)CCCCCOC(=O)CCS | inactive | inactive | – | inactive | – | – | inactive | inactive | inactive | inactive | inactive | – | inactive | – | inactive | inactive | inactive | – | –
COc1c(C)c2c(c(O)c1C/C=C(\C)CCC(=O)OCCN1CCOCC1)C(=O)OC2 | – | inactive | – | – | 1.5 µM (active) | – | – | inactive | inactive | – | inactive | – | – | inactive | inactive | – | – | – | –

Source: PubChem BioAssay (Tox21)
